Screen size: about 320,000 compounds; about 50 (0.02%) were called active. This is one part of a sample in which actives are shown more often than they occur.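 The calls were made as follows: active = GFP response relative to DMSO above a set limit, near screen average plus 3 SD (cut at about 150% in these data); inconclusive = fewer than 70 cells counted for the yeast strain; inactive = the rest.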
Assay: modulators of AGP1-GFP expression in yeast TOR pathway, primary screen, cell-based, multiplex flow cytometry, S. cerevisiae, MLPCN library (AID 2066);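 also: median GFP channel fluorescence of the gated AGP1 strain per well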
Conditions: 3 h, at 10 µM, hits give high values, GFP as percent of DMSO wells

GFP response vs DMSO, inactive:
S=c1nc2ccccc2c2nc(-c3cccnc3)[nH]n12 102%
CC(=O)C[C@H](O)CC(=O)[C@@H]1OC(=O)[C@@H](C)C/C=C\Cc2ccccc21 98.2%
CC1(C)C(=O)C2(CCCCC2)C(=O)OC1c1cccs1 (stereo not given) 103%
CCCCN(C(=O)c1ccc2ccccc2c1)c1c(N)n(CCCC)c(=O)[nH]c1=O 92.5%
Cc1ccccc1OCC(=O)NNC(=O)c1ccc(-n2cncn2)c([N+](=O)[O-])c1 106%
C#CCO[C@@H]1C[C@H](n2cnc3c(=O)[nH]c(NC(=O)C(C)C)nc32)O[C@@H]1CO 87.2%
CCOc1ccc(N2C(=O)CSC2=NC#N)cc1 88.3%
CC(=O)Nc1ccc(S(=O)(=O)NCC(=O)OCC(=O)c2ccc[nH]2)cc1 107%
Cc1ccc(S(=O)(=O)Nc2ccc3c(c2)C(=O)N([C@H](C)CO)C[C@@H](C)[C@@H](CN(C)C(=O)Nc2cccc4ccccc24)O3)cc1 96.4%
O=C(OCC(=O)N1CCN(C(=O)c2ccco2)CC1)c1ccc(Cl)c(Cl)c1 103%
Cc1ccc(C(=O)Nc2ccn(C)n2)cc1 102%
O=C1CCC/C=C/C[C@@H](CC(=O)N(CCO)Cc2ccccc2)C(=O)NC[C@H](c2ccccc2)O1 96.8%
Cc1cc(C(F)(F)F)nn1CC(=O)N1CCCC1 97.4%
CSc1ccc(S(=O)(=O)NCC(=O)OCC(=O)NC2(C#N)CCCCC2)cc1[N+](=O)[O-] 108%
Cc1nnc(CN(C)Cc2cn[nH]c2-c2ccc(-c3ccccc3)cc2)o1 108%
CC1=CC(C)(C)NC(=S)N1NC(=O)c1ccccc1Cl 109%
CC1(C)NC(=O)N(CC(=O)N2CCN(S(=O)(=O)c3ccccc3F)CC2)C1=O 95.5%
COc1cccc(NC(=O)C(Sc2nc3ccccc3c(=O)n2CC(C)C)c2ccccc2)c1 (stereo not given) 98.7%
CC(C)(C)c1ccc(C(=O)N2CCN(CCNC(=O)C(=O)Nc3ccc(F)cc3)CC2)cc1 100%
O=C1[C@@H]2C(c3cccnc3)=NO[C@@H]2C(=O)N1c1ccc(Cl)cc1Cl 112%
N#C/C=C/N1CCN(Cc2ccc3c(c2)OCO3)CC1 93%
Cc1nn2cc(-c3ccc(Cl)cc3)cnc2c1Br 102%
CC(C)c1ccc(NC(=O)CCN2C(=O)c3ccc([N+](=O)[O-])cc3C2=O)cc1 111%
O=C(Nc1nccs1)c1cc(S(=O)(=O)N2CCOCC2)c(Cl)cc1Cl 100%
O=C(O)C(F)(F)C(NCc1ccccc1)c1ccccc1 (stereo not given) 102%

Reference: PubChem BioAssay AID2066 (NMMLSC, 2009)
